Laboratory results: the supplement of paper PMC13380429

Test system: Vero E6 infected with SARS-CoV-2
Assay: inhibition of SARS-CoV-2 cytopathic effect; higher = more antiviral protection, active = above 15
Conditions: 48 h

Measured: inhibition of SARS-CoV-2 cytopathic effect

Cc1c[nH]c2ncnc(N3CCC(CN)(C(=O)Nc4cccc(OC(=O)N(C)C)c4)CC3)c12
inactive: 1 nM -0.02% | 8.33 nM -1.69% | 100 nM 4.07% | 833.33 nM -0.25% | 10000 nM 5.79%

O=C(Nc1nc(-c2cc(Cl)cs2)c(N2CCN(C3CCCCC3)CC2)s1)c1cnc(N2CCC(C(=O)O)CC2)c(Cl)c1 [avatrombopag]
inactive: 1 nM 2.06% | 8.33 nM 0.14% | 100 nM 0.09% | 833.33 nM -3.82% | 10000 nM -0.97%

O=C(Nc1ccccc1)Nc1ccc(-c2ccc(C(=O)[C@@H]3CCC[C@@H]3C(=O)O)cc2)cc1
inactive: 1 nM -1.33% | 8.33 nM 1.31% | 100 nM 3.77% | 833.33 nM 1.06% | 10000 nM -1.53%

CC(=O)Nc1nnc(S(N)(=O)=O)s1 [acetazolamide]
inactive: 1 nM -0.16% | 8.33 nM -1.99% | 100 nM -1.3% | 833.33 nM -2.21% | 10000 nM -1.25%
